The results in this text go back to ChEMBL document CHEMBL3988442, “University of Dundee, Small-Polar-MMV Screening Library” (2021).

In all, about 38,000 compounds went through this assay and about 1,200 (3.2%) showed an effect of 50% or more. The median lay at about -58%. The list comes from a sample in which strong results are over-represented; it also holds similar structures and randomly drawn compounds.

This experiment has as its system Plasmodium falciparum. In words: Calibr Malaria Delayed Death Assay SOP. The note with it: concentration 4.99e-06 (unit not given; other assays of the set use mol/L). The class given is functional, organism-based. On the set-up: scale not given: in the data most compounds retested in dose-response had high values.
For `Cc1noc(C)c1CN1CCCC1C(=O)OCc1ccccc1` (centres undefined), the “Percent Effect” value is -68.08%.
`CN(C)CCNCC1CCOC(C)(C)C1` (centres undefined): the “Percent Effect” value is -38.44%.
The value for `O=C1CC(NCc2cccc(O)c2)CN1CCc1cccc(Cl)c1` (centres undefined) was -115.5%.
The value for `Cc1ccc(C(CNCc2ncc[nH]2)N2CCOCC2)s1` (centres undefined) was 32.72%.
With `O=C(O)C(F)(F)F.O=C(O)C(F)(F)F.O=C(c1c[nH]cn1)N1CCC(F)(F)C2(CCN(c3ccccn3)C2)C1` (centres undefined), the “Percent Effect” value is listed as -115.9%.
As to `COc1ccc(-n2ncc(C(C)NC3Cc4ccccc4C3)c2C)cc1` (centres undefined), the “Percent Effect” value was 1.566%.
As for `CCCc1nc(N2CCCC(C)C2)c2c(n1)c(C)nn2CC` (centres undefined), the “Percent Effect” value is listed as -54.34%.
The value for `CC(=O)Nc1ccc(CN(C)Cc2snnc2C)cc1` was -153.1%; that for `O=C(c1cscn1)N1CCc2ncc(CN3CCOCC3)n2CC1` was -41.39%; that for `O=C1CCCN1Cc1nnc2n1CCCN(C(=O)c1ccc[nH]1)C2` was -52.27%.
The value for `CN(Cc1ccco1)C[C@H]1OC[C@@H]2CCN(Cc3ccccn3)C[C@@H]21.O=C(O)C(F)(F)F.O=C(O)C(F)(F)F.O=C(O)C(F)(F)F` was 70.31%; that for `COc1ccc(Nc2c[nH]c(=O)[nH]c2=O)cc1` was -70.96%.
In the case of `Cc1c(CN2CCCC(C(=O)Nc3ccccc3)C2)cc(C#N)n1C` (centres undefined), the “Percent Effect” value was 39.8%.
For `CCCNc1cc(C(=O)N2CCOCC2)nc(C)n1`, the “Percent Effect” value is reported as -41.3%.
For the compound `CCCN(CCC)c1nc(N)nc(-c2cc(Cl)ccc2OC)n1`, the “Percent Effect” value is -49.81%.
On to `O[C@H]1[C@H](NCCc2ccccn2)c2ccccc2C12CCNCC2`, for which the “Percent Effect” value is recorded as -35.06%.
In the case of `COc1ccc(F)c(CN2CCCC(O)(CNC3CCCCC3)C2=O)c1` (centres undefined), the “Percent Effect” value is 69.02%.
With `CCc1cc(NCCc2cc(F)cc(F)c2)n2nccc2n1`, the “Percent Effect” value is recorded as -125.8%.
Under `Cc1nc(CN2CCC3(CCCN(Cc4ccncc4)C3)C2=O)cs1.O=C(O)C(F)(F)F.O=C(O)C(F)(F)F.O=C(O)C(F)(F)F` (centres undefined) stands -86.96%; under `COc1ncc(C(=O)NCc2ccc(Br)cc2)cn1`, -41.11%.
On to `Cc1ncc(-c2ccnc(N3CCC[C@@H]3CO)n2)c(-c2cccnc2)n1`, for which the “Percent Effect” value is recorded as -29.65%.
For the compound `CNc1nc(C)cc(NCc2cc(C)cc3c(C)c(C)[nH]c23)n1`, the “Percent Effect” value came to 92.52%.
Under `Cn1cccc1C(=O)NCc1cn2c(n1)CN(CC1CCOCC1)CC2.O=C(O)C(F)(F)F` stands -71.57%; under `CCOc1ccc(Br)cc1S(=O)(=O)N(CC)Cc1ccc(N(C)C)cc1`, -41.17%.
In the case of `c1ccc(OCCCNCc2cccs2)nc1`, the “Percent Effect” value was 17.97%.
In the case of `COc1cnc(N2CCN(C)CC2)nc1-c1ccnn1C`, the “Percent Effect” value is given as -14.56%.
For `O=C(Cn1cc(-c2ccccc2)ncc1=O)NC1CCCCC1`, the “Percent Effect” value is on record as -177.8%.
The value for `Cc1ccc(C(=O)Nc2nnc(CC(C)C)s2)c(-n2cnnn2)c1C` was -82.26%; that for `Cc1cc(C[C@@H]2CCC[C@H]2NCc2ccc(C(F)(F)F)cc2)on1.O=C(O)CC(O)(CC(=O)O)C(=O)O` was -14.83%.
Regarding `OC1(CNC2CCN(c3ccccn3)CC2)CCc2ccccc21` (centres undefined), the “Percent Effect” value is recorded as 27.14%.
As to `COc1c(CNC2CCN(C(=O)C(C)C)CC2)c(C(C)C)nn1C`, the “Percent Effect” value worked out at -79.75%.
For `CSCCCN1C[C@H](NC(=O)c2cc(C3CC3)on2)[C@@H](C2CC2)C1`, the “Percent Effect” value is given as 21.88%.
Take `CCn1cc(CNC2CCN(c3c(F)cccc3F)C2)cn1` (centres undefined): the “Percent Effect” value was -15.51%.
As to `COc1ccc2nnc(CCC(=O)Nc3nc4c(s3)CCC4)n2n1`, the “Percent Effect” value was -9.679%.
The value for `CC(C)[C@@H]1CN(Cc2ccsc2)C[C@H]1NS(=O)(=O)N(C)C` was 65.02%.
Take `Cc1nc(CO[C@H]2CN(Cc3cccs3)[C@@H]3COC[C@H]23)cs1.O=C(O)C(F)(F)F.O=C(O)C(F)(F)F`: the “Percent Effect” value was -73.25%.
With `Cc1cc(NC(=O)NC2CCN(C(C)C)CC2)c2ncccc2c1`, the “Percent Effect” value is reported as 79.09%.
Take `CCN(CC)[C@H]1COC[C@@H]2CN(Cc3cnn(C)c3)C[C@@H]21`: the “Percent Effect” value is reported as -7.149%.
Take `O=C(CN1CCOc2ccc(Cl)cc21)NCCCn1ccnc1`: the “Percent Effect” value came to -34.55%.
As to `CO[C@@H]1CN(c2ccccc2)S(=O)(=O)[C@@]12CCNC2`, the “Percent Effect” value is reported as -24.96%.
Consider `Cc1ccc(C(CNCc2nccn2C)N2CCOCC2)s1` (centres undefined), for which the “Percent Effect” value is on record as -32.15%.
For the compound `COCCNc1nc2c(c(NCc3ccncc3)n1)CCNCC2`, the “Percent Effect” value was 12.96%.
Take `Cc1cccc(CNC(CN2CCN(C)CC2)c2ccccc2)c1` (centres undefined): the “Percent Effect” value was determined as 83.13%.
Under `CC(NC(=O)N1CCN(c2cccs2)CC1)c1ccncc1` (centres undefined) stands -36.24%; under `CN(C)CCN1CCO[C@H]2CN(Cc3ccccn3)C[C@H]21.O=C(O)C(F)(F)F.O=C(O)C(F)(F)F.O=C(O)C(F)(F)F.O=C(O)C(F)(F)F`, 8.318%.
The value for `COc1ccc2c(C)c(C(=O)NCCCc3csc(N)n3)oc2c1` was -56.16%; that for `O=C(c1cn[nH]c1)N1CCC2(CCCN(Cc3ccc(F)c(F)c3)C2)C1` (centres undefined) was -30.22%.
As for `O=S(=O)(NCC(c1ccsc1)N1CCCCCC1)c1cccs1` (centres undefined), the “Percent Effect” value is on record as 84.95%.
On to `CN(C)c1ccnc(N2CCC(NCCOc3ccccc3)CC2)n1`, for which the “Percent Effect” value is given as 59.77%.
Regarding `O=C(C(CNCc1cccs1)c1ccccc1)N1CCOCC1` (centres undefined), the “Percent Effect” value was 4.238%.
The value for `CCN(CC)C[C@H]1CN2CC[C@H]1C[C@@H]2CNC(=O)c1ccco1` was -99.74%.
With `O=C(O)Cn1nc(C2CC2)c2c(-c3cccs3)ccnc21`, the “Percent Effect” value is listed as -11.75%.
Under `Cc1csc(C(=O)NCCn2nc(-n3cncn3)ccc2=O)c1` stands -119.2%.
Under `CN(CCCOc1ccccc1Cl)C(=O)CN1CCCCCC1=O` stands -111.3%; under `Cc1nc(N(C)C)nc(-c2cccc(-c3ccn(CCCF)n3)c2)c1C`, -133.9%.
Consider `O=C(c1cnc(C2CC2)nc1O)N1CCN(Cc2ccccc2F)CC1`, for which the “Percent Effect” value is -42.64%.
Under `Cc1noc(C)c1CN1CCO[C@H]2CN(Cc3cccc(F)c3)C[C@H]21.O=C(O)C(F)(F)F.O=C(O)C(F)(F)F` stands -38.58%.
Under `COCCN1CCc2ncnc(OC(C)C)c2CC1.O=C(O)C(F)(F)F` stands -76.73%.
Turning to `CCC(C)N(Cc1ccncc1)Cc1ccc(-n2cccn2)cc1` (centres undefined), the “Percent Effect” value is reported as -4.562%.
Consider `CCN1CCCC1CN(CCN(C)C)S(=O)(=O)c1cccc(C#N)c1` (centres undefined), for which the “Percent Effect” value is on record as 58.76%.
Take `Cc1cc(C)n2c(CCCNS(=O)(=O)c3cccs3)nnc2n1`: the “Percent Effect” value is reported as -65.33%.
Turning to `CNC(=O)C1CCN(c2nc3nc[nH]c(=O)c3s2)CC1`, the “Percent Effect” value is listed as -123.8%.
Regarding `NC(=O)CS(=O)(=O)Cc1csc(-c2ccc(F)cc2)n1`, the “Percent Effect” value was -114.2%.
For the compound `CCC(O)Cn1cc(C2=CCN(Cc3ccc(OC)cc3)CC2)cn1` (centres undefined), the “Percent Effect” value came out at 67.35%.
`CNC(=O)[C@@H]1C[C@@H]2CCN(Cc3ccoc3)C[C@H]2O1`: the “Percent Effect” value is on record as -25.74%.
As to `CN1CCCN(C[C@@H]2CN(C(=O)N3CCOCC3)C[C@@H]2CO)CC1`, the “Percent Effect” value was -70.22%.
Take `Cc1ncsc1-c1nnc(C2CCN(Cc3ccc(Cl)cc3)CC2)o1`: the “Percent Effect” value is -44.81%.
For `Cc1sc2nc(C(F)(F)F)nc(N3CCCN(C)CC3)c2c1C`, the “Percent Effect” value is reported as 75.15%.
`Cc1cc(-n2cccn2)ccc1CN1CCOCC(CN(C)C)C1` (centres undefined): the “Percent Effect” value worked out at 73.33%.
